We go through 45 molecules from PubChem BioAssay AID602440 (Sanford-Burnham Center for Chemical Genomics, 2012).

The campaign covered roughly 360,000 compounds. About 2,300 (0.64%) were called active. This is one part of a sample in which actives are shown more often than they occur. Unmarked numbers belong to inactive results. Rule as the data show it: active = inhibition mostly above about 40% (no sharp cut-off); inactive = mostly below about 27%.

The target of this test is Sentrin-specific protease 8 (Homo sapiens) (UniProt Q96LD8). The experiment in a line: human SENP8 protease inhibitors, primary screen, biochemical, fluorescence, Nedd8 protein substrate, uHTS (AID 602440). The conditions noted are these: recombinant SENP8, Nedd8 substrate fluorescence; at 20 µM; hits give high values.
Sequence of Sentrin-specific protease 8 (Homo sapiens) (Q96LD8 whole entry, looked up): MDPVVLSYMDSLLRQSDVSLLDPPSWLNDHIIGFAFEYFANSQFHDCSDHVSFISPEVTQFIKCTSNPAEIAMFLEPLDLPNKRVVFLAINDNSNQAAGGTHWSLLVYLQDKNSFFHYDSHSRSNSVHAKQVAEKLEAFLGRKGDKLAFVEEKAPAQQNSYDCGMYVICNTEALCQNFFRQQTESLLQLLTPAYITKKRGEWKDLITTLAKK
The inhibition is the change of the read-out against control, counted positive when it falls. For `O=c1[nH]c(=O)n(CCc2ccccc2)c(O)c1/C=N/N1CCOCC1`, the inhibition is 11.3%.

As for `COC(=O)C1=C(c2ccc(F)cc2OCc2ccccc2)C[C@@H]2CC[C@H]1N2C(=O)NCc1ccc(OC)c(OC)c1`, the inhibition is 14.1%.

As for `CCOC(=O)CC(SP1(=S)OCC2(CCCCO2)C(C2CCCCO2)O1)C(=O)OCC` (stereo not given), the inhibition is 2.3%. With `Cc1ccc(Cn2c(C)c3cnn(CC(=O)N4CCC5(CC4)OCCO5)c(=O)c3c2C)cc1`, the inhibition is -29%. For the molecule `CCC(C)(O)C(=O)OC1C(=O)OC2CC3C(C)=CC(=O)C(O)C3(C)C3C4(O)OCC23C1C(C)C4O` (stereo not given), the inhibition is 15.7%. For `CC(Cc1ccccc1)NCCC(c1ccccc1)c1ccccc1` (stereo not given), the inhibition is 8.1%. For the molecule `O=c1c2ccccc2nc(/C=C/c2ccco2)n1-c1ccccc1O`, the inhibition is -36.8%. Regarding `COc1ccc(C(=O)C2CN(C)CC2C(=O)c2ccc(OC)cc2)cc1` (stereo not given), the inhibition was 14.3%. `O=C1/C(=C\c2ccc3c(c2)OCO3)N2CCC1CC2`: the inhibition is 13.7%.

On to `CC1=C2C(=O)C3C(CC=C4CC(OC5OC(O)C(O)C(O)C5CO)CCC43C)C2CCC12OC1CC(C)CNC1C2C` (stereo not given), for which the inhibition is 41.4% (active). Take `C=Cn1ccnc1P(=S)(c1cc(N(CC)CC)ns1)c1nccn1C=C`: the inhibition is 1.5%. Next, `C[N+]12CN3CN(CN(C3)C1)C2`: 12.2%. Take `CC(=O)OC1C2(CC3N4C(=O)C5(CO)SSC4(CC31O)C(=O)N5C)OC(C)C(C)(C)C2=O` (stereo not given): the inhibition is -4.6%. On to `CC(Cc1ccccc1)NC=O` (stereo not given), for which the inhibition was 50.7% (active).

Consider `O=C(O)CCn1cc(C=C2C(=O)NC(=S)NC2=O)c(-c2cccc(Br)c2)n1`, for which the inhibition is 2.3%. For `O=C(O)C1CSC(c2cccnc2)N1` (stereo not given) the value was 6.7%; for `CN(c1ccccc1)c1ccc([N+](=O)[O-])c2nonc12`, 44.1% (active); for `C[C@]12CC[C@H](O)C[C@H]1CC[C@@H]1C2CC[C@]2(C)[C@@H](C3=CC(=O)OC3)[C@@H](O)C[C@]12O` (stereo not given in full), 15.3%. `N[C@@H](Cc1c[nH]c2ccccc12)c1nnc(SCc2c(F)cccc2Cl)o1`: the inhibition was 18%. Take `CCOC(=O)CNC(=O)N1Cc2cc(N3CCCCC3)ccc2-n2nncc2C1`: the inhibition was -24.7%. Next, `C[C@]12CCCCC1=CC(=O)C1C2CC[C@@]2(C)C1C[C@@H](F)[C@@H]2O` (stereo not given in full): -0.8%. For `CC(=CCOc1ccc2ccc(=O)oc2c1)C1=CC(=O)C(C)(C)O1`, the inhibition is -260%. As for `CNC(=O)N(C)c1nnc(C(C)(C)C)s1`, the inhibition is 17.7%.

For the molecule `COC1C(O)C(C)OC(OC2CCC3(C=O)C(CCC4C3CCC3(C)C(C5=CC(=O)OC5)CCC43O)C2)C1O` (stereo not given), the inhibition was 66.8% (active).

Regarding `O=C1N=c2ccccc2=C/C1=C\c1c(O)[nH]c(=S)[nH]c1=O`, the inhibition was -52.5%. Take `CCN(CC)CCOC(=O)c1cc2cc(COC)ccc2o1`: the inhibition is 15.2%.

Regarding `CCOC(=O)[C@]12Cc3ccccc3[C@H]1N(C1CCCCC1)C(=O)c1cc(OC)ccc12`, the inhibition was -7.7%. For the molecule `CCCCCCCCCCCCn1ccc(=N)cc1`, the inhibition was 26.2%.

As to `CCOP(=O)(OCC)C(NC(=O)c1ccc(OC)cc1)C(Cl)(Cl)Cl` (stereo not given), the inhibition was 4.3%. For `C=CC12CN(C)[C@@H]3C4CO[C@H](C[C@H]41)[C@]1(C(=O)Nc4ccccc41)[C@@H]32` (stereo not given in full) the value was 40.4% (active). As for `COC(=O)C1=C(c2cc3ccccc3o2)C[C@@H]2CC[C@H]1N2C(=O)NC1CCCCC1`, the inhibition is 11.5%. With `CCOCCc1c(O)[nH]c(=S)[nH]c1=O`, the inhibition is 21.8%.

On to `c1cc2c(cc1[C@H]1OC[C@H]3[C@@H]1CO[C@@H]3c1ccc3c(c1)OCO3)OCO2`, for which the inhibition was 12.2%. On to `COc1ccc(C(=O)CC2C(=O)N(C)C(=O)N(C)C2=O)cc1`, for which the inhibition was 42.5% (active).

`c1cc2c(cc1C1OCC3C(c4ccc5c(c4)OCO5)OCC13)OCO2` (stereo not given): the inhibition is 62.3% (active). `CC(C)CN1CCN(Cc2ccccc2C(F)(F)F)CC1CCO` (stereo not given): the inhibition was -4%.

Turning to `COc1ccc2c(c1)[C@]13CCCCC1C(C2)N(C)CC3` (stereo not given in full), the inhibition is 2%. For `COc1ccccc1N=Nc1c(O)[nH]c(=S)[nH]c1=O` the value was 49% (active); for `c1ccc(N2Cc3ccccc3-n3nncc3C2)nc1`, 14.6%; for `CN(C)C(=O)Oc1ccc2c(c1)O/C(=C\c1ccccc1)C2=O`, -9.7%. For `CCN(CC)c1ccc([N+](=O)[O-])c2cccnc12` the value was 36.3%; for `CNP1(NC)=Nc2nn(-c3ccccc3)c(N)c2C(c2ccccc2)=N1`, 21.7%. `O=C1NC(=O)N(c2ccccc2)C(=O)/C1=C/c1ccc([N+](=O)[O-])s1`: the inhibition was 64.6% (active).

`CC(=O)Nc1ccc(C(=O)C(Cc2ccccc2)N(C)C)cc1` (stereo not given): the inhibition is -0.4%. For `CC(C(=O)Nc1ccc(Cl)cc1Cl)N1CC=C(c2ccccc2)CC1` (stereo not given) the value was 26.7%.
